Hit rate of the full screen: of about 91,000 compounds, about 40 (0.04%) were called active. Only a sample is shown. A number with no mark means an inactive call. Cut-off read from the data, not from the text of the source: active = activation above about 37%; inactive = the rest.
The molecules below were run against Bifunctional epoxide hydrolase 2 (Homo sapiens) (UniProt P34913) (assay: sEH enzyme activity enhancers – biochemical, human sEH, primary screen (AID 717)). Conditions: purified human sEH enzymatic activity, activator screen; at 2 µM; stronger effect = higher value.
Sequence of Bifunctional epoxide hydrolase 2 (Homo sapiens) (P34913 whole entry, looked up): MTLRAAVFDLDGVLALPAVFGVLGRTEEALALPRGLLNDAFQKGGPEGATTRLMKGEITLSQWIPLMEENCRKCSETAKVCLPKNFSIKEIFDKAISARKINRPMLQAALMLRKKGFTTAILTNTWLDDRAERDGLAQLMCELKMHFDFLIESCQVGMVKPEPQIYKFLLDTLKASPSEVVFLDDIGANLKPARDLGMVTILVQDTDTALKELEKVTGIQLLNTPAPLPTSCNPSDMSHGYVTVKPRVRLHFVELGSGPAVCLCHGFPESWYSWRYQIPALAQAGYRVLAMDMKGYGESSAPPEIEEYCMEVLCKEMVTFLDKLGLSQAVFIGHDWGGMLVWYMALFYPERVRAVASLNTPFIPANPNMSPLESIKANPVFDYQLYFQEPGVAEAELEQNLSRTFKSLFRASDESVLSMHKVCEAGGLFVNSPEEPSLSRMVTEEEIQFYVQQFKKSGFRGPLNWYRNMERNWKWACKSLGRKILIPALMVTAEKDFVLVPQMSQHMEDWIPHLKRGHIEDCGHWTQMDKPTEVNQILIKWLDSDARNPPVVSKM

SMILES | activation
CCC(=O)NC(NCC1CCCO1)C(Cl)(Cl)Cl (stereo unspecified) | 2.5%
O=C(CCc1ccc(S(=O)(=O)N2CCOCC2)cc1)Nc1ccc2ccccc2c1 | -20.5%
O=C(CCCOc1ccccc1)NCc1ccco1 | -2.8%
COc1ccc(C(=O)N2CCc3cc(OC)c(OC)cc3C2c2cccc([N+](=O)[O-])c2)cc1 (stereo unspecified) | 2.1%
Cc1cc(-c2cccs2)nc(-n2cccc2)n1 | -0.3%
CCN(CC)CCNc1ccc(Cl)cc1[N+](=O)[O-] | -8.3%
Cc1ccccc1NC(=O)C(C)c1ccc(-c2ccccc2)c(F)c1 (stereo unspecified) | -9.7%
CCOc1ccc(Nc2nc(Cc3nnc(SCC(=O)NC4CCCC4)n3C)cs2)cc1 | -12.4%
C=CCn1c(Cn2nnc3ccccc32)nnc1SCC(=O)N/N=C/c1cc(Br)cc(OC)c1O | -14.1%
CC12c3ccccc3C(c3ccccc31)C1C(=O)N(Cc3cccnc3)C(=O)C12 (stereo unspecified) | -9.7%
CNS(=O)(=O)c1cnccc1N1CCN(c2cccc(C)c2)CC1 | -13.7%
COc1ccc(Cl)cc1NC(=O)CN(C)C(=O)CNC(=O)C12CC3CC(CC(C3)C1)C2 | -13.2%
Cc1ccccc1C(=O)N1CCC(C(=O)Nc2ccc(S(=O)(=O)N(C)C(C)C)cc2)CC1 | -83.3%
Nc1c(-c2ccc(F)cc2)cnc2ncnn12 | -1.1%
COC(=O)c1ccc(C(=O)OC)c(NC(=S)N2CCCCC2)c1 | 1.5%
O=C(CSc1nc2ccccc2o1)N1c2ccccc2Sc2ccc(Cl)cc21 | 6.7%
Cc1ccccc1OCc1nnc(SCC(=O)N2c3ccccc3Sc3ccc(Cl)cc32)o1 | 1%
COc1ccc(CCNC(=O)COC(=O)c2ccc[nH]c2=O)cc1 | 3.2%
CC1CC(C)CN(C/C=C/c2ccccc2[N+](=O)[O-])C1 (stereo unspecified) | -2.6%
O=C(CSCc1ccc([N+](=O)[O-])cc1)NCCSCc1ccccc1 | -17.4%
O=C1c2ccccc2C(=O)c2c1cccc2N1CCN(Cc2ccccc2)CC1 | 33.6%
O=S(=O)(c1ccc(F)cc1)n1ccc(-c2cnc(-c3ccccc3)s2)n1 | 8.1%
O=c1[nH]n(-c2cccc(Cl)c2)c2ncccc12 | 0.8%
CC(=O)Nc1ccccc1C(=O)C(=O)Nc1ccc(F)cc1 | 21.4%
Cc1noc(C)c1C(=O)N(CC(=O)NC1CCCC1)Cc1ccccc1F | 5.6%
COc1cccc(NC(=O)C2c3cc(OC)c(OC)cc3C(=O)N(C)C2c2cccnc2)c1 (stereo unspecified) | 4.9%

Reference: PubChem BioAssay AID717 (Columbia University Molecular Screening Center, 2007)
